A short description of experiment [1]: Wnt pathway potentiators raising nuclear beta-catenin – imaging, WNT3A-conditioned medium, mouse C2C12, NPC library, primary screen (AID 1117326; in the data active = nuclear beta-catenin stimulation mostly above about 4.2%, no sharp cut-off; inactive = mostly below about 10%). The conditions noted are these: stronger effect = higher value.
The nature of experiment [2]: stimulators of insulin release from INS-1E, primary screen, cell-based, 5 mM glucose, NPC library (AID 1117329;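 active = compound raises insulin release from rat beta cells at 5 mM glucose, no numeric limit stated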). The conditions noted are these: rat INS-1E insulin secretion, at 10 µM, stronger effect = higher value.
Experiment [3] in a line: growth inhibition of GSK3B-pretreated HCT116 cells – cell-based, CellTiter-Glo, 0.2 to 20 µM (AID 1117336;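 active = compounds lowering colon cancer cell viability after pretreatment blocking the GSK3B kinase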). The conditions noted are these: HCT116 viability after GSK3B inhibitor, at 20 µM, stronger effect = higher value. (In general: Cellular ATP, detected with luciferase, serves as a proxy for viable cell number.)
Experiment [4] in a line: inhibition of endothelial tube formation, primary screen, imaging, VEGF stimulated, CD31 staining, tube area, NPC library (AID 1117340;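 active = compound that reduces growth-factor-driven endothelial tube area in a mixed cell culture, no cutoff stated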). The conditions noted are these: VEGF-stimulated ADSC/ECFC co-culture, at 10 µM, stronger effect = higher value.
Experiment [5] in a line: GLP1 release stimulators, primary, NCI-H716, NPC library (AID 1117341;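 active = compound raises GLP1 secretion from the human gut endocrine cells, with no numeric limit stated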). The following applies: NCI-H716 cells, at 10 µM, stronger effect = higher value.
A short description of experiment [6]: HCT116 colon cancer cell growth inhibition, primary screen, CellTiter-Glo luminescence, NPC library (AID 1117342;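 active = compounds that lower survival of HCT116 colon cancer cells in the luminescence readout, no numeric limit stated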). The conditions noted are these: at 20 µM (top of the series).
A short description of experiment [7]: reduced SW480 viability measured with CellTiter-Glo, NPC library, primary (AID 1117343;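 active = compounds that lower viability of the colon cancer cells in the luminescence readout, with no numeric limit stated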). The conditions noted are these: CellTiter-Glo luminescence; at 20 µM (top of the series) unless noted.
A short description of experiment [8]: NPC library primary testing for decreased DLD-1 cell viability via CellTiter-Glo (AID 1117346;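 active = compounds that lower survival of DLD-1 colon cancer cells in the luminescence readout, no cutoff given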). The conditions noted are these: DLD-1 viability, CellTiter-Glo luminescence; at 20 µM (top of the series).
Experiment [9] concerns Aerobactin synthetase IucA (Klebsiella pneumoniae). The experiment is described as follows: inhibition of K. pneumoniae IucA enzyme – biochemical, Tocris library, absorbance (AID 1345561; call rule not given here;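 also: 100% = enzyme without compound and 0% = no enzyme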). The following applies: purified IucA enzyme assay, absorbance (OD) read-out; stronger effect = lower value;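 tested at 8 µM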.
Experiment [10] can be described thus: viability loss with induced miR-34 in A549 – imaging, A549 dox-inducible miR-34, nuclei and caspase counts, primary screen (AID 1347080). The following applies: A549 miR-34 inducible, Hoechst nuclei count, 48 h.
For experiment [11], the target named is NAD(+) hydrolase SARM1 (Homo sapiens) (UniProt Q6SZW1). The experiment is described as follows: blocking NAD cleavage by SARM1 SAM-TIR – cell lysate, NAD-Glo luminescence (AID 1508614;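 active = compound whose remaining NAD level is above about 45 nM, limit read from the data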;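 also: higher remaining NAD means stronger inhibition of SARM1 NADase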). The following applies: SAM-TIR HEK293T lysate NADase, at 1 µM, stronger effect = higher value.
The nature of experiment [12]: galactose survival enhancers in mitochondrial complex I cybrids – cell-based, galactose medium, ATP luminescence, primary screen (AID 1645843;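 active = z-score of at least 1.8 in each of two replicates, scored against plate mean and spread of sample wells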;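 also: positive z means more ATP and so rescue of galactose-driven cybrid death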). The following applies: complex I mutant cybrid cells, 72 h, stronger effect = higher value.
A short description of experiment [13]: MELAS cybrid and Rieske KO viability enhancers – cell-based, MELAS cybrids, Rieske KO mouse fibroblasts, CellTiter-Glo, primary screen (AID 1508586;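 active = mean z-score across replicates of 1.96 or higher in either the MELAS or the Rieske mutant cell line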;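 also: z relative to plate mean and SD of compound and empty wells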). The following applies: low glucose.
The nature of experiment [14]: viability loss in pontine glioma line – cell-based, SU-DIPG-XIII, MIPE4.0, CellTiter-Glo, qHTS, dose response (AID 1347061; cut-off not given, nearly all actives have AC50 up to about 37 µM;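 also: cells exposed to compound for 48 hours before readout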). The following applies: CellTiter-Glo ATP luminescence.
Experiment [15] can be described thus: viability loss in pontine glioma line – cell-based, SU-DIPG-IV, MIPE4.0, CellTiter-Glo, qHTS, dose response (AID 1347063; cut-off not given, nearly all actives have AC50 up to about 30 µM;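 also: compound exposure lasted 48 hours before the viability readout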). The conditions noted are these: CellTiter-Glo ATP luminescence.
Setting [16] is: stronger effect = lower value, cell number ratio, induced over uninduced.
Setting [17] is: measured here: relative caspase fold change +Dox/-Dox.
[18] abbreviates: measured here: total cells with miR-34 induction, stronger effect = lower value.
The mark [19] stands for this setting: measured here: total cells without miR-34 induction.

Each structure is given as a SMILES string. “And” between values parts separate entries of the source, which are not always exact repeats. Equal entries are not always repeated. Results filed as inconclusive are left out. Some compounds were tested as several samples or in several runs, with calls that do not always agree. The source made the active and inactive calls.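 The calls were made as follows, unless noted: active = compounds whose cell count with miR-34 switched on is under 0.7 times the count with it off; inactive = the rest.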

NAD(+) hydrolase SARM1 (Homo sapiens), sequence (Q6SZW1 whole entry, looked up): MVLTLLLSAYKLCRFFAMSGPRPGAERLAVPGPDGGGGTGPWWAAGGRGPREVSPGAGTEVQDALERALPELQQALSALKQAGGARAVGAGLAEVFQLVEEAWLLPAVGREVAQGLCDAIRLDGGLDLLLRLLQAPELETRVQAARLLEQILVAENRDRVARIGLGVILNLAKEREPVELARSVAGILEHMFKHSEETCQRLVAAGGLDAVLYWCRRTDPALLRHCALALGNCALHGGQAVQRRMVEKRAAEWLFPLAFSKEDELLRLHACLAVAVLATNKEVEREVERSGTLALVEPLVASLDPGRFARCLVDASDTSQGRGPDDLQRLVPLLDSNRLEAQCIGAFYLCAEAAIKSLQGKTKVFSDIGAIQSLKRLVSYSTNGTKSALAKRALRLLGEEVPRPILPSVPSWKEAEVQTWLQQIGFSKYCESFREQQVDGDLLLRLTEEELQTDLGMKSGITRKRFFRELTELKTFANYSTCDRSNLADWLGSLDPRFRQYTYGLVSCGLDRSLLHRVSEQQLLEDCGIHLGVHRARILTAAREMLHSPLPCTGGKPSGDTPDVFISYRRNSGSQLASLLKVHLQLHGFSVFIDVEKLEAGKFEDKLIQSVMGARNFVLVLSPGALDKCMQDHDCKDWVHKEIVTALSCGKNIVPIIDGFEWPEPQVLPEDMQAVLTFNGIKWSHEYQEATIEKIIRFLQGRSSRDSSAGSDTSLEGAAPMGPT

Usually remaining activity stands for the signal under treatment as a percentage of the control signal. `CN1CCC[C@@H]1Cc1c[nH]c2ccc(CCS(=O)(=O)c3ccccc3)cc12`: the nuclear beta-catenin stimulation in [1] (at 10 µM) was 1.8% (inactive); in [1] (stimulation, at 2 µM), 1%. In addition, in experiment [2], the insulin secretion stimulation is 3.3% (inactive). In addition, in experiment [3], the viability decrease was 30.6% (inactive). Besides, the tube area decrease in [4] is 0.6% (inactive). In experiment [5], the GLP1 secretion stimulation was 5.3% (inactive). Besides, in experiment [6], the inhibition of viability is 36.8% (inactive). The figures for the viability decrease (inhibition) in experiment [7] and in experiment [8] were 19.5% (inactive) and -0.8% (inactive), respectively. The remaining activity in experiment [9] was 117% (inactive). The fold change was 0.993 (inactive) and 0.947 (inactive) in experiment [10] (setting [16]); 1.11 and 0.557 in [10] (setting [17]). For the same compound, the cell count in [10] (setting [18]) was 9730 and 9170; in experiment [10] (setting [19]) it was 9790 and 9680. The remaining NAD in experiment [11] was 10 nM (inactive). The z-score in experiment [12] was -0.6 (inactive) and -0.525 (inactive).
Turning to `COCC(=O)O[C@]1(CCN(C)CCCc2nc3ccccc3[nH]2)CCc2cc(F)ccc2[C@@H]1C(C)C`, the nuclear beta-catenin stimulation in experiment [1] (at 10 µM) is 14.4% (inactive); in [1] (stimulation, at 2 µM), -2.2%. Also, in experiment [2], the insulin secretion stimulation was 3.5% (inactive). In addition, the viability decrease in [3] was 107% (active). Besides, in experiment [4], the tube area decrease is 67.6% (active). Moreover, the GLP1 secretion stimulation in experiment [5] was 20.1% (active). In addition, the inhibition of viability in [6] was 110% (active). Further, the viability decrease (inhibition) in experiment [7] is 130% (active); in experiment [8] it was 101% (active). Moreover, the remaining activity in [9] is 86.1% (inactive). Further, the fold change in [10] (setting [16]) is 0.582 (active) and 1.03 (inactive); in [10] (setting [17]), 0.681 and 1.08. The cell count was 108 and 550 in [10] (setting [18]); 186 and 534 in experiment [10] (setting [19]). In addition, the z-score in experiment [12] is -1.29 (inactive) and -0.675 (inactive).
For the compound `CCOC(=O)[C@H](CCc1ccccc1)N[C@@H](C)C(=O)N1Cc2cc(OC)c(OC)cc2C[C@H]1C(=O)O`, the nuclear beta-catenin stimulation in experiment [1] (at 10 µM) is -0.5% (inactive); in [1] (stimulation, at 2 µM) it was 1.6%. Moreover, the insulin secretion stimulation in [2] is 0.3% (inactive). The viability decrease in [3] was -1.4% (inactive). The tube area decrease in experiment [4] was 78.4% (active). For the same compound, in experiment [5], the GLP1 secretion stimulation was 0.3% (inactive). Moreover, in experiment [6], the inhibition of viability was 6.7% (inactive). In addition, the viability decrease (inhibition) is -2.3% (inactive) in experiment [7] and 3.7% (inactive) in experiment [8]. Also, the remaining activity in [9] was 110% (inactive). Further, the fold change in experiment [10] (setting [16]) was 0.937 (inactive); in experiment [10] (setting [17]), 1.79. The cell count in [10] (setting [18]) amounted to 7700; in experiment [10] (setting [19]) it was 8220. Further, in [12], the z-score is -0.04 (inactive).
On to `C[C@H]1O[C@H](O[C@H]2[C@H](O)[C@@H](O)[C@@H](O[C@H]3[C@H](O)[C@@H](O)[C@H](O)O[C@@H]3CO)O[C@@H]2CO)[C@H](O)[C@@H](O)[C@@H]1N[C@H]1C=C(CO)[C@@H](O)[C@H](O)[C@H]1O`, for which the nuclear beta-catenin stimulation in experiment [1] (at 10 µM) was -0.6% (inactive); in experiment [1] (stimulation, at 2 µM) it was -1.1%. Further, in [2], the insulin secretion stimulation is 0.7% (inactive). Further, the viability decrease in experiment [3] is -5.3% (inactive). Besides, the tube area decrease in [4] is -8.2% (inactive). Moreover, the GLP1 secretion stimulation in [5] is -2.2% (inactive). In experiment [6], the inhibition of viability was 18.9% (inactive). Also, the viability decrease (inhibition) was -0.4% (inactive) in [7] and -0.5% (inactive) in experiment [8]. Besides, in [9], the remaining activity is 108% (inactive). In addition, the fold change is 0.838 (inactive) in [10] (setting [16]) and 1.97 in experiment [10] (setting [17]). Besides, the cell count in experiment [10] (setting [18]) was determined as 7710; in experiment [10] (setting [19]), 9210. In addition, the z-score was -0.1 (inactive) in experiment [13] (MELAS cybrid survival, CellTiter-Glo 48 h, stronger effect = higher value); -0.573 in experiment [13] (Rieske KO mouse fibroblast survival, CellTiter-Glo 72 h); 0.18 (inactive) in experiment [12].
As to `OC(CN1CCC(Cc2ccc(F)cc2)CC1)c1ccc(Cl)cc1` (stereo not given), the nuclear beta-catenin stimulation in experiment [1] (at 10 µM) is 2% (inactive); in experiment [1] (stimulation, at 2 µM), 2.8%. Further, the insulin secretion stimulation in experiment [2] is 2.2% (inactive). The viability decrease in experiment [3] was 78.9% (active). For the same compound, the tube area decrease in experiment [4] was -4.2% (inactive). Besides, the GLP1 secretion stimulation in experiment [5] was 2.9% (inactive). Besides, the inhibition of viability in experiment [6] was 78.6% (active). The viability decrease (inhibition) in [7] is 67.1% (active); in experiment [8], 75.2% (active). The remaining activity in [9] was 78.5% (inactive). The call in experiment [14] and in [15] was inactive. Besides, the fold change in experiment [10] (setting [16]) was 1.15 (inactive) and 0.894 (inactive); in experiment [10] (setting [17]) it was 0.858 and 1.23. The cell count was 6880 and 8360 in [10] (setting [18]); 6000 and 9350 in [10] (setting [19]). Moreover, in [12], the z-score is -0.6 (inactive) and 0.185 (inactive).

The values above are taken from PubChem BioAssay.
